An excerpt weighted towards active compounds, which were near 3.9% of everything screened.
VDR inh = Inhibitors of the vitamin D receptor (VDR): qHTS; Vitamin D3 receptor (Homo sapiens), P11473; VDR-SRC2-3 peptide fluorescence polarization, 2 h; Potency, µM, inactives show max response, negative = inhibition, usual class: inhibitors; actives 0.93% (n = 400,000); further: on the % scale 0 is the no-effect control and ±100 the full control effect
Target sequence (P11473 whole entry, looked up): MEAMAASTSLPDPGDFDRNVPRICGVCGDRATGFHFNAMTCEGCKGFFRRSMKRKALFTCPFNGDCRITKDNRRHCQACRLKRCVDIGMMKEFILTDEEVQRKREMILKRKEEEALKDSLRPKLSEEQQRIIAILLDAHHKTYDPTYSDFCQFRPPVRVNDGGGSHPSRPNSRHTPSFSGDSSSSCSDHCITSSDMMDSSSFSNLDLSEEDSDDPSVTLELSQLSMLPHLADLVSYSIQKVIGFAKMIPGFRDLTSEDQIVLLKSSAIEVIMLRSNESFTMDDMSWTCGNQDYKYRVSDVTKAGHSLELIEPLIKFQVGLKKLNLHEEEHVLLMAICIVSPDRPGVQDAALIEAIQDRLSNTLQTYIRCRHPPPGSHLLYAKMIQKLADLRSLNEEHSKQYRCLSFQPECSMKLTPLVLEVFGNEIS
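Inhibition of the VDR/SRC2-3 peptide interaction is quantified by fluorescence polarization. Compounds (23 nl, pintool) incubate with the reagents for 2 hours at ambient room temperature.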
BRCA1 expr act = qHTS Assay to Identify Small Molecule Activators of BRCA1 Expression; MCF7-BRCA1-FFLuc reporter, luminescence, 48 h; response scale: scaled: vehicle 0%, 10 µM genistein 100%; Potency, µM (doses to about 46.1 µM), inactives show top-dose activation, hits mostly activators; actives 1.1% (n = 380,000); AID 624202, 2012; further: nearly all actives have a fitted effect of over 80% in size
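First, MCF7-BRCA1-FFLuc cells (2000/well) attach for 2 h; next, compounds are pin-added and incubated 48 h at 37 °C; finally, luciferase reagent is added and luminescence read after 15 min.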
PLK1 PBD inh = qHTS for Inhibitors of PLK1-PDB (polo-like kinase 1 - polo-box domain): Primary Screen; Potency, µM, for inactives: max response, negative = inhibition, usual class: inhibitors; Plk1 PBD binding of FITC phosphopeptide, fluorescence polarization; actives 2.8% (n = 360,000); Serine/threonine-protein kinase PLK1 (Homo sapiens), P53350; further: series mostly up to about 57 µM; on the % scale 0 is the no-effect control and ±100 the full control effect; nearly all actives have a fitted effect of over 65% in size
Tb PFK block = qHTS Assay to Find Inhibitors of T. brucei phosphofructokinase; ATP-dependent 6-phosphofructokinase (Trypanosoma brucei brucei), O15648; T. brucei PFK, ADP-Glo luminescence; Potency, µM (highest dose often 57.5 µM), for the others: at the top dose activity, negative = inhibition, most hits filed as inhibitors; actives 0.17% (n = 330,000);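 further: 0% = uninhibited 1x PFK enzyme wells and -100% = no-enzyme wells; nearly all actives have a fitted effect of over 60% in size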
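In TEA buffer at pH 8.0 with 5 mM MgCl2, enzyme (1.25 nM) converted F6P (0.5 mM) and ATP (0.1 mM) for 45 min at room temperature. ADP product was read by luciferase luminescence.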
Numbers without * were called inactive; ? = inconclusive; / = no result shown. The call rests on the fitted dose curve; in most records, active means well fitted curve in the direction sought with a large enough effect; inconclusive means small, poorly fitted or top-dose-only effect, or another doubt; inactive means no such curve, though single readings can be large; an effect the other way counts as inactive or inconclusive. Potency means the concentration at half of the fitted maximal effect.

SMILES	VDR inh	BRCA1 expr act	PLK1 PBD inh	Tb PFK block
N[C@@]1(C(=O)O)CN[C@@H](C(=O)O)C1	27%	/	/	/
O=C(NCc1ccccn1)Nc1ccc(Br)cc1Cl	2%	11µM*	?	-10%
Cc1ccc(C=C2C(=O)c3ccccc3C2=O)o1	-5%	0%	-25%	0%
Oc1ccc(NCc2ccc(OCc3ccccc3)cc2)cc1	89µM*	-1%	-9%	-16%
N#Cc1ccc(NC(=O)COc2ccccc2C(=O)Nc2ccccc2)cc1	/	0%	/	/
Cc1cc(Cl)n2c(nc3ccccc32)c1C#N	40µM*	-78%	?	-3%
COc1ccc(N=C2C(=O)N3c4c(cccc42)C(C)=CC3(C)C)cc1	50µM*	-7%	-17%	-3%
CCOc1ccc(/C=C(\C#N)C(=O)c2c(C)[nH]c3ccccc23)cc1OC	-25%	-9%	-8%	4%
COc1cccc(NC(=O)c2ccccc2F)c1	-19%	7.9µM*	5%	1%
Cc1c(NC(=O)Nc2ccccc2[N+](=O)[O-])c(=O)n(-c2ccccc2)n1C	13%	-5%	2%	1%
O=C(NNC(=O)c1sccc1-n1cccc1)c1ccccc1	-21%	-42%	24µM*	-6%
O=c1c2ccccc2sn1-c1ccc(Cl)c(S(=O)(=O)N2CCOCC2)c1	?	7%	/	/
CC(=O)c1cccc(NC(=O)Nc2ccc3c(c2)OCO3)c1	9%	11µM*	3%	1%
CCc1c(C)[nH]n(-c2ccc(Oc3ccccc3)c(S(=O)(=O)O)c2)c1=O	?	8%	13µM*	3%
CC1=CC(C)(C)N=C(Nc2ccc(C)cc2)S1	-15%	13µM*	-1%	-7%
COc1ccccc1NC(=O)CC(C)n1nc(C)cc1C (centres undefined)	3%	/	/	/
CCOCC(=O)Nc1cc(S(=O)(=O)N2CCOCC2)ccc1N1CCCCC1	?	-11%	4.7µM*	-22%
COc1ccc(C(=O)N(O)c2ccccc2)cc1	-2%	/	/	/
CC(C)c1ccc(NC(=O)c2ccc(CN3CC(=O)N4CCCCC4C3=O)cc2)cc1 (centres undefined)	8%	/	/	/
CSCCC(NS(=O)(=O)c1ccc2c(c1)oc(=O)n2C)C(=O)NCCc1ccc(C)cc1 (centres undefined)	10%	/	/	/
CCCC1=NN2C(=N)/C(=C\c3ccc(SCc4ccco4)o3)C(=O)N=C2S1	2%	-3%	24µM*	?
O=C(NC1CC1)c1ccc(CSCc2ccc(Cl)cc2)o1	/	25%	-15%	/
COc1ccc(C(=O)NCC(=O)N2CCN(c3ccc(Cl)cc3)CC2)cc1	6%	-18%	-6%	-2%
CCN(c1cccc(C)c1)S(=O)(=O)c1cc2c(cc1C)n(C)c(=O)c(=O)n2C	10%	/	/	/
Brc1ccc(C=C2C=c3ccccc3=C2)cc1	/	10%	/	/
SMILES	VDR inh	BRCA1 expr act	PLK1 PBD inh	Tb PFK block
CCCN1CCN(c2cc3c(cc2F)c(=O)c(S(=O)(=O)c2ccc(CC)cc2)cn3CC)CC1	9%	/	/	/
CC(=O)Oc1cccc(N2C(=O)C3C(C2=O)C2C=CC3C23CC3)c1 (centres undefined)	4%	-13%	-4%	5%
COc1ccc2sc3ccccc3c(=O)c2c1	4%	5.6µM*	-10%	9%
O=C(CSc1ccccn1)Nc1ccc2[nH]c(=O)[nH]c2c1	-3%	0%	27µM*	?
COc1ccc(/C=C2/CCCC(CN(C)C)C2=O)cc1 (centres undefined)	?	-74%	24µM*	/
COC(=O)C[C@H]1CC[C@@H](NC(=O)Nc2ccc(C(F)(F)F)cc2)[C@@H](CO)O1	/	/	-12%	/
O=Cc1ccc(OCc2ccc3c(c2)OCO3)cc1	-15%	2.8µM*	-5%	-1%
Cc1ccc(C(=O)CN2C(=O)C(C)Oc3ccccc32)cc1 (centres undefined)	-19%	11µM*	-4%	2%
CCc1ccccc1N1CC23C=CC(O2)C(C(=O)O)C3C1=O (centres undefined)	89µM*	5%	27µM*	5%

Source: PubChem BioAssay (National Center for Advancing Translational Sciences (NCATS))
